This note sets out measurements from PubChem BioAssay (NCI).

This is part of a sample that, as a whole, favours compounds with a hit. Of some 83,000 tested, about 20% had one in any assay.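 48-hour exposure, single concentration, 96-well plates; percent growth endpoint where 0 means no net growth. Active: below 10.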 A number with no mark means an inactive call. Calls of active or inactive are those of the source.

Some test systems named below: HCT-15 colon; HT29 colon; SNB-75 CNS; SNB-19 CNS; U251 CNS; PC-3 prostate; SK-MEL-5 melanoma; UACC-62 melanoma; LOX IMVI melanoma; SK-MEL-28 melanoma.
Assay in all cases: NCI-60 one-dose screen, 48 h (100 = growth as untreated, 0 = no growth, -100 = all killed)
Conditions in all cases: 10 µM

For `CCOC(=O)c1cc(C(=O)c2cc(OC)cc(OC)c2)n2nc(C)ccc12`, the growth in the assay with HCT-15 colon is 32.2%; in the assay on HT29 colon it was 3.72% (active); with SNB-75 CNS, 18%; in the assay on SNB-19 CNS it was 39.4%; with U251 CNS it was 23.1%; in the assay with PC-3 prostate, 25%. Also, the growth with SK-MEL-5 melanoma was 30.6%; with UACC-62 melanoma it was 46.7%; in the assay on LOX IMVI melanoma, 48.7%; with SK-MEL-28 melanoma it was 78.7%.

Consider `COc1ccc2nc3cc(Cl)ccc3c(NCCCNCCO)c2c1`, for which the growth in the assay with HCT-15 colon was 13.6%; in the assay with HT29 colon it was -66.3% (active); in the assay with SNB-75 CNS, -36.4% (active); in the assay on SNB-19 CNS it was 4.9% (active); with U251 CNS, -45.2% (active); in the assay with PC-3 prostate, -30.6% (active). The growth in the assay with SK-MEL-5 melanoma was 14.3%; in the assay on UACC-62 melanoma it was -64.2% (active); in the assay on LOX IMVI melanoma it was -59.7% (active); in the assay on SK-MEL-28 melanoma, -49% (active).

Regarding `CN1CCN(CCC(=O)Nc2cccc(-n3cc(-c4ccncc4)c(-c4ccc(Cl)c(O)c4)n3)c2)CC1`, the growth in the assay on HCT-15 colon was 39.3%; with HT29 colon, 4.91% (active); with SNB-75 CNS, 24.5%; in the assay with SNB-19 CNS, 55%; with U251 CNS, 32.4%; with PC-3 prostate it was 29.3%. Moreover, the growth in the assay on SK-MEL-5 melanoma was 24.2%; in the assay with UACC-62 melanoma it was 46.9%; with LOX IMVI melanoma it was 15.7%; in the assay on SK-MEL-28 melanoma it was 57.7%.

For `COc1ccc2nc3cc(Cl)ccc3c(Nc3cc(CN4CCCC4)c(O)c(CN4CCCC4)c3)c2n1`, the growth is 5.6% (active) with HCT-15 colon; 1.23% (active) in the assay with HT29 colon; -64.4% (active) in the assay on SNB-75 CNS; 14.5% in the assay on SNB-19 CNS; 10.4% in the assay with U251 CNS; 6.93% (active) in the assay on PC-3 prostate. The growth in the assay on SK-MEL-5 melanoma was -96.1% (active); in the assay on UACC-62 melanoma, -23.4% (active); in the assay with LOX IMVI melanoma it was -8.24% (active); with SK-MEL-28 melanoma, -21.8% (active).

In the case of `NC(N)=N/N=C(\c1ccccc1)C(O)c1ccccc1` (stereo not given), the growth was 111% in the assay on HCT-15 colon; 92.3% in the assay with HT29 colon; 93.7% with SNB-75 CNS; 95.3% in the assay on SNB-19 CNS; 106% with U251 CNS; 94.6% in the assay with PC-3 prostate. Further, the growth in the assay with SK-MEL-5 melanoma was 103%; in the assay on UACC-62 melanoma it was 94.6%; in the assay with LOX IMVI melanoma, 94.2%; in the assay with SK-MEL-28 melanoma, 107%.

For `CCN(CC)CCOc1cccc2c1C(=O)c1ccccc1C2=O`, the growth in the assay on HCT-15 colon is 94.6%; in the assay with HT29 colon it was 80.6%; in the assay with SNB-75 CNS, 86.4%; in the assay with SNB-19 CNS it was 92.1%; in the assay on U251 CNS, 93.4%; in the assay on PC-3 prostate it was 83.5%. In addition, the growth with SK-MEL-5 melanoma was 93.7%; with UACC-62 melanoma it was 95.2%; in the assay on LOX IMVI melanoma, 84.1%; with SK-MEL-28 melanoma, 111%.

Consider `CNC(=O)c1cc(Oc2ccc3c(c2)sc2nc(-c4ccc(NC(=O)Nc5ccc(Cl)c(C(F)(F)F)c5)cc4)cn23)ccn1`, for which the growth with HCT-15 colon is 71.4%; with HT29 colon, 67.2%; in the assay on SNB-75 CNS, 66.6%; in the assay on SNB-19 CNS, 85.7%; with U251 CNS it was 61.9%; in the assay on PC-3 prostate, 64%. Also, the growth was 86.6% in the assay with SK-MEL-5 melanoma, 88% with UACC-62 melanoma, 76.1% in the assay with LOX IMVI melanoma and 88.4% in the assay with SK-MEL-28 melanoma.

For `O=C1/C=C/[C@@H](O)[C@@H]2C[C@@H](O)C[C@H]2/C=C/CCC[C@H](CCc2ccc(NC(=S)Nc3ccc4c(c3)C(=O)OC43c4ccc(O)cc4Oc4cc(O)ccc43)cc2)O1`, the growth with HCT-15 colon was 3.98% (active); in the assay on HT29 colon, 1.54% (active); with SNB-75 CNS, 48.9%; in the assay on SNB-19 CNS, 34.1%; with U251 CNS, 20%; in the assay on PC-3 prostate it was 23.3%. Also, the growth was -87.2% (active) in the assay on SK-MEL-5 melanoma, 16.3% with UACC-62 melanoma, -51.4% (active) with LOX IMVI melanoma and 9.95% (active) in the assay with SK-MEL-28 melanoma.

Consider `CCN(CC)CCCC(Nc1c2ccc(Cl)cc2nc2ccc(OC)cc12)c1ccc(F)cc1` (stereo not given), for which the growth with HCT-15 colon is 1.06% (active); with HT29 colon, 5.7% (active); with SNB-75 CNS it was 93.3%; in the assay with SNB-19 CNS, 45.7%; in the assay with U251 CNS, -29% (active); with PC-3 prostate, 73%. Moreover, the growth in the assay on SK-MEL-5 melanoma was -95.7% (active); in the assay on UACC-62 melanoma, 109%; with LOX IMVI melanoma, -73.2% (active); in the assay on SK-MEL-28 melanoma, -83.5% (active).

`COc1ccc(NC(=O)C2CC3C=CC2C3)c([N+](=O)[O-])c1` (stereo not given): the growth is 97.1% with HCT-15 colon; 101% with HT29 colon; 91.2% with SNB-75 CNS; 91.9% in the assay on SNB-19 CNS; 98.4% in the assay on U251 CNS; 94.9% in the assay with PC-3 prostate. The growth is 96% with SK-MEL-5 melanoma, 96.5% with UACC-62 melanoma, 95.3% with LOX IMVI melanoma and 98.1% in the assay on SK-MEL-28 melanoma.

As to `COc1cccc(-c2nc3sccn3c2-c2cccc(S(C)(=O)=O)c2)c1`, the growth in the assay with HCT-15 colon is 95.3%; with HT29 colon, 118%; in the assay on SNB-75 CNS, 95.1%; in the assay with SNB-19 CNS it was 99.2%; in the assay with U251 CNS, 106%; with PC-3 prostate, 94.7%. For the same molecule, the growth in the assay with SK-MEL-5 melanoma was 94.8%; in the assay on UACC-62 melanoma, 99.4%; with LOX IMVI melanoma, 88.6%; with SK-MEL-28 melanoma, 112%.

In the case of `CCOC(=O)c1cc(C(=O)c2cc(OC)c(OC)c(OC)c2)n2c1ccc1c3cccnc3ccc12`, the growth was 41.4% in the assay with HCT-15 colon; 19.5% with HT29 colon; 64.7% in the assay on SNB-75 CNS; 71.9% with SNB-19 CNS; 51% in the assay with U251 CNS; 63.9% with PC-3 prostate. Moreover, the growth was 34.1% in the assay with SK-MEL-5 melanoma, 57.5% in the assay on UACC-62 melanoma, 46.9% in the assay with LOX IMVI melanoma and 80.2% with SK-MEL-28 melanoma.

Regarding `C=CCn1c(SCC(=O)Nc2ccc(C(=O)/C=C/c3ccc(OC)cc3)cc2)nnc1-c1ccc(OC)c(OC)c1`, the growth with HCT-15 colon is 83.8%; with HT29 colon, 89.8%; in the assay on SNB-75 CNS, 76.4%; with SNB-19 CNS it was 89%; in the assay with U251 CNS, 87.4%; in the assay with PC-3 prostate, 67.2%. In addition, the growth with SK-MEL-5 melanoma is 62.8%; with UACC-62 melanoma it was 75.7%; with LOX IMVI melanoma, 86.5%; in the assay on SK-MEL-28 melanoma, 105%.
